# Data from the supplement of paper PMC13380429.
# Columns and labels:
# [1] = system: Vero E6 infected with SARS-CoV-2; assay: morphology score (similarity to uninfected cells); higher = more like uninfected cells; conditions: 24 h
# [2] = system: Vero E6 infected with SARS-CoV-2; assay: SARS-CoV-2 infection rate relative to infected DMSO; higher = more infection, active = 60 or less; conditions: 24 h
SMILES,morphology score [1],SARS-CoV-2 infection rate [2]
Cc1cc(OCC(=O)O)cc(C)c1Cc1ccc(O)c(C(C)C)c1 [sobetirome] (10 µM),0.0763,103% (inactive)
CN(C(=O)Cc1ccc(Cl)c(Cl)c1)[C@H](CN1CCCC1)c1ccccc1 (10 µM),0.793,21.5% (active)
O=C(N[C@H](CO)[C@H](O)c1ccc([N+](=O)[O-])cc1)C(Cl)Cl [chloramphenicol] (10 µM),-0.278,117% (inactive)
N=C(N)NC(=N)NCCc1ccccc1 [phenformin] (10 µM),0.0321,110% (inactive)
Oc1ccc2c3c1O[C@H]1c4[nH]c5c(c4C[C@@]4(O)[C@@H](C2)N(CC2CC2)CC[C@]314)C[C@@]1(O)[C@H]2Cc3ccc(O)c4c3[C@@]1(CCN2CC1CC1)[C@H]5O4 [nor-binaltorphimine] (10 µM),-0.0703,114% (inactive)
COc1ccc(OC)c(CN(C(C)=O)c2cc(F)ccc2Oc2ccccc2)c1 (10 µM),0.0987,95% (inactive)
O=C(O)CCCc1c[nH]c2ccccc12 [3-indolebutyric-acid] (10 µM),0.123,114% (inactive)
Cc1cccc(C)c1NC(=O)CN1CCCCCC1 [pincainide] (10 µM),0.00868,106% (inactive)
COc1ccc(-n2nc(C(F)(F)F)cc2-c2ccc(Cl)cc2)cc1 (0.833333 µM),-0.0472,101% (inactive)
O=S(=O)(O)c1cc(I)c(O)c2ncccc12 [chiniofon] (10 µM),0.0464,102% (inactive)
NC(=O)N1C(=O)/C(=C(\O)c2cccs2)c2cc(Cl)ccc21 [tenidap] (10 µM),0.0356,91% (inactive)
CC#CC(=O)N1CCC[C@H]1c1nc(-c2ccc(C(=O)Nc3ccccn3)cc2)c2c(N)nccn12 [acalabrutinib] (10 µM),-0.00394,108% (inactive)
Clc1ccc(C(OCCN2CCCCC2)c2ccccc2)cc1 (stereo not given) [cloperastine] (10 µM),0.412,75.5% (inactive)
N=C(N)NCCC[C@H](NC(=O)[C@@H]1CCCN1C(=O)[C@@H]1CSSC[C@H](N)C(=O)N[C@@H](Cc2ccc(O)cc2)C(=O)N[C@@H](Cc2ccccc2)C(=O)N[C@@H](CCC(N)=O)C(=O)N[C@@H](CC(N)=O)C(=O)N1)C(=O)NCC(N)=O [vasopressin] (10 µM),0.0923,95.5% (inactive)
CC=CC1=C(C(=O)O)N2C(=O)[C@@H](NC(=O)[C@H](N)c3ccc(O)cc3)[C@H]2SC1 (mixture of isomers) [cefprozil] (10 µM),0.273,99% (inactive)
Cc1onc(-c2ccccc2)c1C(=O)N[C@@H]1C(=O)N2[C@@H]1SC(C)(C)[C@@H]2C(=O)O [oxacillin] (10 µM),-0.00627,110% (inactive)
COc1cc2/c(=N/c3ccc(Br)cc3F)nc[nH]c2cc1OCC1CCN(C)CC1 [vandetanib] (10 µM),0.0459,102% (inactive)
O=C(NC[C@H]1CN(c2ccc(N3CCOCC3=O)cc2)C(=O)O1)c1ccc(Cl)s1 [Rivaroxaban (Xarelto)] (10 µM),0.193,97.5% (inactive)
Cc1ccc(OC[C@@H](O)[C@H](C)NC(C)C)c2c1CCC2 (racemic) (10 µM),-0.0205,110% (inactive)
C[C@]12CC[C@@H]3c4ccc(O)cc4CC[C@H]3[C@@H]1CC[C@@H]2O [estradiol] (10 µM),-0.0909,116% (inactive)
NS(=O)(=O)c1ccc(NC(=O)Nc2ccc(F)cc2)cc1 (10 µM),0.0694,108% (inactive)
NC[C@H]1O[C@H](O[C@H]2[C@H](O)[C@@H](O[C@H]3O[C@H](CO)[C@@H](O)[C@H](N)[C@H]3O)[C@H](N)C[C@@H]2N)[C@H](N)[C@@H](O)[C@@H]1O [bekanamycin] (10 µM),0.0989,103% (inactive)
CCC(CC)(NC(=O)C(C)C)C(=O)N[C@@H](CCCNC(=N)N)C(=O)NC1(C(=O)NC(c2ccc(F)cc2)c2ccc(F)cc2)CCCC1 (10 µM),-0.044,116% (inactive)
NCCCCN(Cc1nc2ccccc2[nH]1)[C@H]1CCCc2cccnc21 (10 µM),0.0412,102% (inactive)
C[C@H]1COc2c(C3(N)CC3)c(F)cc3c(=O)c(C(=O)O)cn1c23 [pazufloxacin] (10 µM),0.202,103% (inactive)

SMILES,morphology score [1],SARS-CoV-2 infection rate [2]
CNC(=O)c1nn(C)c2c1C(C)(C)Cc1cnc(Nc3ccc(N4CCN(C)CC4)cc3)nc1-2 (10 µM),-0.142,112% (inactive)
N[C@@H](Cn1oc(=O)[nH]c1=O)C(=O)O [L-quisqualic-acid] (10 µM),0.0395,106% (inactive)
CC(C)(C)NCC(O)c1cc(Cl)c(N)c(Cl)c1 (stereo not given) [clenbuterol] (10 µM),-0.0972,110% (inactive)
CN1C(=O)CC(C)(c2ccccc2)C1=O (stereo not given) [methsuximide] (10 µM),0.0784,110% (inactive)
CC(=O)NCCC(=O)N[C@@H](Cc1c[nH]cn1)C(=O)O [N-acetylcarnosine] (10 µM),-0.122,116% (inactive)
COc1cccc(Nc2ncnn3ccc(CN4CC[C@@H](N)[C@H](O)C4)c23)c1 (0.833333 µM),-0.24,112% (inactive)
CC1(C)OC[C@@H](COC(=O)CCc2ccc(OC[C@@H](O)CNCCNC(=O)N3CCOCC3)cc2)O1 [landiolol] (10 µM),-0.108,113% (inactive)
O=c1[nH]cc(F)c(=O)[nH]1 [5-fluorouracil] (0.833333 µM),0.0377,102% (inactive)
O=C(CCCN1CCC(O)(c2ccc(Br)cc2)CC1)c1ccc(F)cc1 [bromperidol] (10 µM),-0.0835,106% (inactive)
CC(C)(C)c1ccc(C(=O)CCCN2CCC(OC(c3ccccc3)c3ccccc3)CC2)cc1 [ebastine] (10 µM),0.606,50% (active)
O=C(Nc1ccc(F)cc1)N1CCc2ccccc2[C@@H]1c1ccc(C(F)(F)F)cc1 (10 µM),0.195,87% (inactive)
COC(=O)N[C@H](C(=O)N[C@@H](Cc1ccccc1)[C@@H](O)CN(Cc1ccc(-c2ccccn2)cc1)NC(=O)[C@@H](NC(=O)OC)C(C)(C)C)C(C)(C)C [atazanavir] (10 µM),0.129,112% (inactive)
CSCC[C@H](NC(=O)[C@H](CC(C)C)NC(=O)CNC(=O)[C@H](Cc1ccccc1)NC(=O)[C@H](Cc1ccccc1)NC(=O)[C@H](CCC(N)=O)NC(=O)[C@H](CCC(N)=O)NC(=O)[C@@H]1CCCN1C(=O)[C@H](CCCCN)NC(=O)[C@@H]1CCCN1C(=O)[C@@H](N)CCCN=C(N)N)C(N)=O [substance-P] (10 µM),-0.0435,114% (inactive)
CN(C)[C@@H]1C(O)=C(C(N)=O)C(=O)[C@@]2(O)C(O)=C3C(=O)c4c(O)cccc4[C@@](C)(O)[C@H]3[C@H](O)[C@@H]12 [oxytetracycline] (10 µM),-0.0366,106% (inactive)
COc1ccc(CN(CCN(C)C)c2ccccn2)cc1 [mepyramine] (10 µM),0.0933,106% (inactive)
Cc1ncc(C)n2nc([C@@H]3C[C@H]3c3nc4c5cccnc5ccn4c3C)nc12 (10 µM),-0.0961,106% (inactive)
CO[C@H]1C[C@H](O[C@H]2[C@H](C)O[C@@H](O[C@@H]3/C(C)=C/C[C@@H]4C[C@@H](C[C@]5(C=C[C@H](C)[C@@H](C6CCCCC6)O5)O4)OC(=O)[C@@H]4C=C(C)[C@@H](O)[C@H]5OC/C(=C\C=C\[C@@H]3C)[C@]54O)C[C@@H]2OC)O[C@@H](C)[C@@H]1O [doramectin] (0.833333 µM),0.0705,104% (inactive)
COCCOC(=O)C1=C(C)NC(C)=C(C(=O)OC(C)C)C1c1cccc([N+](=O)[O-])c1 (stereo not given) [nimodipine] (10 µM),0.14,92% (inactive)
CC1(C)O[C@@H]2C[C@H]3[C@@H]4CCC5=CC(=O)CC[C@]5(C)[C@@]4(F)[C@@H](O)C[C@]3(C)[C@]2(C(=O)CCl)O1 [halcinonide] (10 µM),0.157,106% (inactive)
CN(C(=O)/C=C/c1ccoc1)[C@@H]1CC[C@@]2(O)[C@H]3Cc4ccc(O)c5c4[C@@]2(CCN3CC2CC2)[C@H]1O5 [nalfurafine] (10 µM),-0.0681,108% (inactive)
CN[C@@H](C)C(=O)N[C@H](C(=O)N1CCC[C@H]1C(=O)N[C@H]1c2ccccc2C[C@H]1OCC#CC#CCO[C@@H]1Cc2ccccc2[C@@H]1NC(=O)[C@@H]1CCCN1C(=O)[C@@H](NC(=O)[C@H](C)NC)C1CCCCC1)C1CCCCC1 (10 µM),-0.161,112% (inactive)
C=CC1=C(C(=O)O)N2C(=O)[C@@H](NC(=O)/C(=N\O)c3csc(N)n3)[C@H]2SC1 [cefdinir] (10 µM),-0.118,107% (inactive)
C[C@](N)(Cc1ccc(O)cc1)C(=O)O [metirosine] (10 µM),-0.111,112% (inactive)
CC(C)NC(=O)c1ccc(C#Cc2ccncc2)cn1 (10 µM),0.0135,102% (inactive)
Cc1c2oc3c(C)ccc(C(=O)N[C@@H]4C(=O)N[C@@H](C(C)C)C(=O)N5CCC[C@H]5C(=O)N(C)CC(=O)N(C)[C@@H](C(C)C)C(=O)O[C@@H]4C)c3nc-2c(C(=O)N[C@@H]2C(=O)N[C@@H](C(C)C)C(=O)N3CCC[C@H]3C(=O)N(C)CC(=O)N(C)[C@@H](C(C)C)C(=O)O[C@@H]2C)c(N)c1=O [actinomycin-d] (0.833333 µM),0.164,93% (inactive)
